In all, about 340,000 compounds went through this assay and about 3,300 (0.97%) were called active.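 How the source made its calls: active means inhibition above the mean over all tested compounds plus 3 SD (cut at about 30% in these data); inactive means the rest.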 Shown is part of a subset that was picked to be rich in actives.
Each compound was assayed against Platelet-activating factor acetylhydrolase 2, cytoplasmic (Homo sapiens) (UniProt Q99487) (assay: PAFAH2 enzyme inhibitors, primary screen, biochemical, fluorescence polarization, human (AID 492956;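 further: inhibitors block probe labeling of enzyme so polarization drops; 0% = enzyme with DMSO and 100% = wells lacking PAFAH2 protein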)). Details: recombinant PAFAH2, FP-rhodamine activity probe, at 3.39 µM, stronger effect = higher value.

| Structure (SMILES) | inhibition |
| --- | --- |
| COC(CCN(C)C)(c1ccccc1)c1ccccc1 | 3.5% (inactive) |
| O=C(O)/C=C/c1ccc(S(=O)(=O)N2CCCCCC2)cc1 | 0.61% (inactive) |
| CN1C(=O)[C@H]2[C@@H](/C=C/c3ccccc3)N3C(=O)CN(Cc4ccc(-c5ccccc5)cc4)C(=O)[C@@]3(C)[C@H]2C1=O | 6.34% (inactive) |
| Cc1cnc(C(=O)OCC(=O)Nc2ccc(Cl)cc2Cl)cn1 | -10.2% (inactive) |
| COc1ccccc1C(=O)OCC(=O)Nc1cccc(S(=O)(=O)NC2=NCCCCC2)c1 | 12.3% (inactive) |
| CCn1c(SCC(=O)N/N=C/c2ccncc2)nc2ccccc21 | 14.4% (inactive) |
| CC(=O)Nc1ccc(N2C(=O)CCC2=O)cc1C | -0.05% (inactive) |
| Cc1c(C)c2c(OCC(=O)NCCCO)cc3c(c2oc1=O)CCC(C)(C)O3 | 72.5% (active) |
| Clc1ccc(CSc2nnc3c(n2)[nH]c2ccccc23)cc1 | -12.8% (inactive) |
| Cc1ccc(/C=C/C(=O)OCC(=O)NCc2ccc(Cl)cc2)o1 | 53% (active) |
| CC(CO)NCC12CC3CC(CC(C3)C1)C2 (stereo not given) | -2.32% (inactive) |
| O=C1NCC(c2ccccc2)(c2ccccc2)C(=O)N1 | -5.72% (inactive) |
| O=C(COC(=O)CC1CC2CCC1C2)NC(=O)NC1CCCC1 (stereo not given) | 1.25% (inactive) |
| CCCCCN(C(=O)CCC(=O)OCCOc1ccc(OC)cc1)c1c(N)n(CCCC)c(=O)[nH]c1=O | 0.6% (inactive) |
| CC(=O)Nc1ccc(NS(=O)(=O)c2cc(C)sc2C)cc1 | 5.36% (inactive) |
| COc1ccc(OC)c(/C=N/NC(=O)c2ccc[n+](CC(=O)c3ccccc3)c2)c1 | -2.42% (inactive) |
| COc1ccc(C(=O)OCC(=O)Nc2cccc(C(C)=O)c2)cc1OC | 81.3% (active) |
| COC(=O)c1ccccc1NC(=O)C1(S(=O)(=O)c2ccc(Cl)cc2)CC1 | 4.24% (inactive) |
| COc1ccc(NS(=O)(=O)c2cc(NC(=O)C3CCCCC3)ccc2N2CCOCC2)cc1 | 0.82% (inactive) |
| O=C(O)C(c1ccccc1)N1C(=O)/C(=C\c2ccc(-c3cccc(Cl)c3)o2)SC1=S (stereo not given) | 40.3% (active) |
| Cc1cccc(/C(N)=N/OC(=O)c2ccccc2Cl)c1 | -5.1% (inactive) |
| O=C(Nc1ccc(C2CC2(Cl)Cl)cc1)c1cccc([N+](=O)[O-])c1 (stereo not given) | -4.09% (inactive) |
| COc1ccc(S(=O)(=O)N2CCOCC2)cc1NC(=O)CC1CC2CCC1C2 (stereo not given) | 70.4% (active) |

| Structure (SMILES) | inhibition |
| --- | --- |
| COc1ccccc1OCCCC(=O)Nc1ccc2c(c1)OCCO2 | -0.62% (inactive) |
| C/C=C/C(=O)OCc1csc(CC(=O)Nc2ccccc2C)n1 | 2.3% (inactive) |
| CONc1nc2nonc2nc1NOC | 5.98% (inactive) |
| O=C1N(c2ccccc2)C(=Nc2ccccc2)SC12CC2 | -1.71% (inactive) |
| CC1CN(C(=O)c2ccc([N+](=O)[O-])s2)CC(C)O1 (stereo not given) | 5.08% (inactive) |
| COc1cc(OC)cc(C(=O)NC(=S)N2CCN(c3ccc(C(F)(F)F)cc3[N+](=O)[O-])CC2)c1 | 7.31% (inactive) |
| COc1cc(CCC(=O)OCC(=O)Nc2cccc(S(N)(=O)=O)c2)cc(OC)c1OC | 8.16% (inactive) |
| Cc1cc(C)c2nc(NC(=O)C3CCCO3)sc2c1 (stereo not given) | -3.31% (inactive) |
| CCC(C)NC(=O)C1CCCN(C(=O)NC2CCCCC2)C1 (stereo not given) | 10.5% (inactive) |
| O=C1CSC(=S)N1/N=C/c1ccc(O)c([N+](=O)[O-])c1 | 38.1% (active) |
| O=C(COc1ccc(S(=O)(=O)N2CCCCC2)cc1)NCc1ccccn1 | 9.09% (inactive) |
| CCOc1ncccc1C(=O)OCC(=O)NC1CC1 | 15.7% (inactive) |
| CCOc1ccccc1NC(=O)CCc1nnc2ccc(NCc3ccco3)nn12 | 3.78% (inactive) |
| Cc1ccc(OCC(=O)N2CCN(S(=O)(=O)c3ccc(Cl)s3)CC2)cc1C | 6.03% (inactive) |
| O=C(COc1ccc(Cl)cc1)Nc1ccccc1CO | 0.9% (inactive) |
| Cc1ccc2c(=O)oc(N(C)C)nc2c1 | 33% (active) |
| COc1cccc(/C=N/Nc2ccc(S(=O)(=O)Nc3ccccc3C(=O)O)cc2[N+](=O)[O-])c1O | 27.3% (inactive) |
| Cc1cnc(C)c(N2CCN(C(=O)C3CCC(=O)N(CCc4cccc(F)c4)C3)CC2)n1 (stereo not given) | 6.98% (inactive) |
| COc1cc(NC(=O)COC(=O)c2cnc(C)cn2)c(C)cc1[N+](=O)[O-] | 4% (inactive) |
| COCC1CCN(C(=O)c2ccc3oc(Cc4ccccc4)nc3c2)C1 (stereo not given) | 58.9% (active) |
| CC(C)c1nnc(NC(=O)COC(=O)/C=C/c2ccc([N+](=O)[O-])cc2)s1 | -1.12% (inactive) |
| CC(=O)N(C1=C(Cl)C(=O)c2ccccc2C1=O)c1ccc(C(=O)O)cc1 | 10.5% (inactive) |
| Nc1nc(SCc2cccc(Br)c2)n[nH]1 | -14.7% (inactive) |

| Structure (SMILES) | inhibition |
| --- | --- |
| O=c1ccc2c(-c3ccccc3S(=O)(=O)O)c3ccc(O)c(O)c3oc-2c1O | 74.3% (active) |
| COc1cccc(NC(=O)COc2cc(C)cc3oc(=O)cc(C)c23)c1 | -3.3% (inactive) |
| O=C1COc2ccc(C(=O)COC(=O)CCOc3ccccc3)cc2N1 | 0.36% (inactive) |
| Nc1ccc(C(=O)OCC(=O)NC2CCS(=O)(=O)C2)cc1[N+](=O)[O-] (stereo not given) | 0.87% (inactive) |
| CCN(C(=O)CSc1nnnn1-c1ccc(OC)cc1)C1CCS(=O)(=O)C1 (stereo not given) | 4.1% (inactive) |
| O=C(COC(=O)c1ccc(Br)o1)NC12CC3CC(CC(C3)C1)C2 | 26.2% (inactive) |
| CCc1ccc(C(=O)COC(=O)c2ccco2)cc1 | 9.26% (inactive) |
| NC(=O)Nc1ccc(C(=O)OCC(=O)NC2CCCc3ccccc32)cc1 (stereo not given) | 71.5% (active) |
| CCOc1ccc(/C=C/C(=O)OCC(=O)c2ccccc2OC)cc1OC | 6.36% (inactive) |
| Cc1cc(N)n(-c2ccc(S(=O)(=O)N3CCCC3)cc2[N+](=O)[O-])n1 | 3.65% (inactive) |
| CCc1ccc(C(=O)OCC(=O)Nc2cccc(S(=O)(=O)NC3=NCCCCC3)c2)cc1 | 52.3% (active) |
| O=C(COC(=O)c1ccco1)NCc1ccc(Cl)cc1 | 24.3% (inactive) |
| CCc1cc(CNC(=O)CC2C(=O)NCCN2Cc2ccccc2C(F)(F)F)on1 (stereo not given) | -1.63% (inactive) |
| COc1ccc(CN2CC[C@H]3C=CC[C@@H](C(=O)N4CCOCC4)[C@H]3C2=O)cc1OC | -0.91% (inactive) |
| C=CCn1cnc2scc(-c3ccccc3)c2c1=O | -1.85% (inactive) |
| COc1ccccc1CNC(=O)COC(=O)c1sc(C)nc1C | 36.3% (active) |
| CCn1c(N)c(Br)c(=O)[nH]c1=O | -4.56% (inactive) |
| Cn1cccc1C(=O)OCC(=O)c1ccc(Br)s1 | 40.2% (active) |
| O=C(COC(=O)c1ccccc1)Nc1cccc(S(=O)(=O)N2CCOCC2)c1 | 37.7% (active) |
| COc1ccc(-n2c(C)nn(CC3CC3)c2=O)cc1 | 0.47% (inactive) |
| Cc1cc(C)c(C#N)c(Nc2cccc(Br)c2)n1 | -4.25% (inactive) |
| Cc1ccc2c(c1)C1CN(C)CCC1N2C(=O)c1ccccc1NS(=O)(=O)c1ccc(F)cc1C (stereo not given) | 41.1% (active) |
| CC(=O)c1c(C)[nH]c(C(=O)OCC(=O)Nc2cc(S(=O)(=O)N3CCCCC3)ccc2C)c1C | 7.66% (inactive) |

| Structure (SMILES) | inhibition |
| --- | --- |
| C=CCOc1ccc(/C=C/C(=O)OCC(=O)NC2CCCCCC2)cc1 | 77% (active) |
| Cc1ccccc1Nc1nc(N)nc(CSc2ccccc2)n1 | 3.88% (inactive) |
| O=C(Nc1cccc(S(=O)(=O)NC2=NCCC2)c1)c1ccc(F)cc1F | -3.56% (inactive) |
| Cc1cccc(C)c1NC(=O)CN1C(=O)C(C)Oc2ccccc21 (stereo not given) | 4.2% (inactive) |
| O=C(COC(=O)c1cccc(Cl)c1)NC1CCCCCCC1 | 82.5% (active) |
| CC(=O)Nc1ccc(NC(=O)COc2ccc(-c3ccccc3)cc2)cc1 | -5.15% (inactive) |
| CCCCNC(=O)N(O)C1N(/N=C/c2ccc(N(C)C)cc2)C(=S)SC1(C)C (stereo not given) | 39% (active) |
| O=C(COC(=O)/C(=C/c1cccs1)c1cccs1)NCc1ccccc1Cl | 9.84% (inactive) |
| COc1ccc([N+](=O)[O-])cc1NC(=O)COC(=O)/C=C/c1ccco1 | 14.1% (inactive) |
| CC(=O)Oc1ccc2c(=O)oc(-c3ccc([N+](=O)[O-])cc3)nc2c1 | 29.4% (inactive) |
| COc1ccc(C2(CNC(=O)Cc3ccc(OC)c(OC)c3)CCCC2)cc1 | 0.3% (inactive) |
| O=S(=O)(c1ccc(Cl)cc1)c1nc(-c2ccco2)oc1N1CCCCC1 | -0.15% (inactive) |
| CCCC(=O)N1CCC(CCC(=O)NC2CC2)CC1 | 2.54% (inactive) |
| CC1CC(C)CN(C(=O)COC(=O)c2ccc3ncsc3c2)C1 (stereo not given) | 9.71% (inactive) |
| COc1cc(C(=O)NCC2(c3ccccc3)CCCC2)ccc1OC(C)C | 174% (active) |
| Cc1ccc(NS(=O)(=O)c2cn(C)c(=O)n(C)c2=O)c(C)c1 | 1.4% (inactive) |
| Cc1cc(OCC(=O)NCC(O)c2ccccc2)c2c(C)c(C)c(=O)oc2c1 (stereo not given) | 0.4% (inactive) |
| CCC(C)[C@H](NC(=O)N1CCn2c1nc1ccccc12)C(=O)NCc1ccc(OC)cc1 (stereo not given in full) | 5.18% (inactive) |
| CCOC(=O)C1CCCN(C(=O)c2ccc(C)c(S(=O)(=O)N3CCCCC3)c2)C1 (stereo not given) | 3.86% (inactive) |
| CCCCCNC(=O)C1c2ccccc2Oc2ccccc21 | -0.79% (inactive) |
| CC(=O)Nc1ccc(NC(=O)COC(=O)C2CCC(C(C)(C)C)CC2)cc1 (stereo not given) | 2.02% (inactive) |
